Source: PubChem (National Center for Advancing Translational Sciences (NCATS))
The list is not random: actives were taken first. Their share in the collection is about 8.7%.
JMJD2A Tudor inh: qHTS Assay for Inhibitors of JMJD2A-Tudor Domain | 390,000 tested, 4.4% active | AID 504339, 2011 | AlphaScreen JMJD2A-Tudor / H3K4me3 peptide binding | Potency, µM (doses to about 114 µM), most hits filed as inhibitors | Lysine-specific demethylase 4A (Homo sapiens), O75164; note: nearly all actives have a fitted effect of over 50% in size
Target sequence (O75164 whole entry, looked up, the tested form may be a part): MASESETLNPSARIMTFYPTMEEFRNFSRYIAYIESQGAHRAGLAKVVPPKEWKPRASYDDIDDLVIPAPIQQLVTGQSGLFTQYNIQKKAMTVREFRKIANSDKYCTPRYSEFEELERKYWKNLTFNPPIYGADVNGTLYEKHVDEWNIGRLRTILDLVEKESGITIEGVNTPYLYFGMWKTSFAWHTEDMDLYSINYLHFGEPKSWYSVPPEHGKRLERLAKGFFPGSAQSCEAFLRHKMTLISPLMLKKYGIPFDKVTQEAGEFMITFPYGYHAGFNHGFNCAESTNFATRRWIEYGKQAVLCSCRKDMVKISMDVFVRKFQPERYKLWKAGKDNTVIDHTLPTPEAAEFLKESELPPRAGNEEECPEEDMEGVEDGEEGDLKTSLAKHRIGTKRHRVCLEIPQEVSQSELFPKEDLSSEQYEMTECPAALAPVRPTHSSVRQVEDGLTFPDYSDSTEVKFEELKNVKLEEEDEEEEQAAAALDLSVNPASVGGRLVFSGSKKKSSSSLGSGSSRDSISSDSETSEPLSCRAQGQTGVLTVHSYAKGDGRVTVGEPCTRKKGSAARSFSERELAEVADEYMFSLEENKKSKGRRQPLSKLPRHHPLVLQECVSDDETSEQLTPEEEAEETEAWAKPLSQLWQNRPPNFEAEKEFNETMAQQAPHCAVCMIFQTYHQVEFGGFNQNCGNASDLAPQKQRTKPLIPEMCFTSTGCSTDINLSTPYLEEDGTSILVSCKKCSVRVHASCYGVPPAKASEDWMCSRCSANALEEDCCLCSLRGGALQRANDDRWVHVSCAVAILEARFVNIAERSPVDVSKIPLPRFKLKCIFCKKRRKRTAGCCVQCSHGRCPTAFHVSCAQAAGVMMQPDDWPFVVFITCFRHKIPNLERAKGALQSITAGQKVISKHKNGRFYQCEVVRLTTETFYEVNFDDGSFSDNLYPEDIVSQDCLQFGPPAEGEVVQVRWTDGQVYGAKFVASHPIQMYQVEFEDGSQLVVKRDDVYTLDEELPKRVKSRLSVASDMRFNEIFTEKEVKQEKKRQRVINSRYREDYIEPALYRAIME
12-LOX inh: Primary qHTS assay for inhibitors of human arachidonate 12S-lipoxygenase (ALOX12): Round 2; purified 12hLO, xylenol orange hydroperoxide absorbance; 580,000 tested, 1.1% active; Potency, µM (series often up to 108 µM), actives largely listed as inhibitors
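Hydroperoxide product was detected by ferrous iron/xylenol orange as the 573 to 405 nm absorbance ratio. Arachidonic acid at 40 uM (final) was turned over for 30 min at room temperature by 150 nM human 12hLO, pH 7.0 Hepes buffer, after 15 min compound preincubation.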
BAZ2B block: qHTS Assay for Inhibitors of BAZ2B; AlphaScreen BAZ2B-H3K14Ac peptide displacement; 360,000 tested, 4.4% active; Potency, µM (series often up to 114 µM), actives largely listed as inhibitors; Bromodomain adjacent to zinc finger domain protein 2B (Homo sapiens), Q9UIF8; note: nearly all actives have a fitted effect of over 60% in size
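BAZ2B (50 nM) with biotin-H3(5-23)K14Ac peptide (50 nM) in PBS pH 7.4, 0.01% Tween-20, preformed 30 min, then compound 30 min at room temperature; top concentration 110uM. AlphaScreen streptavidin donor/nickel chelate acceptor beads (10 ug/mL final), 20 min dark, signal read.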
Sfp PPTase inh: qHTS Assay for Inhibitors of Bacillus subtilis Sfp phosphopantetheinyl transferase (PPTase). 4'-phosphopantetheinyl transferase ffp (Bacillus subtilis), Q9F4F7. Biochemical Sfp PPTase activity, qHTS. Potency, µM, hits mostly inhibitors. 310,000 tested, 3.5% active;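 note: the enzyme is Sfp with the accession as filed and its product quenches rhodamine fluorescence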
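Step 1, compound plus 15 nM Sfp-PPTase, 15 min, room temperature. Step 2, add rhodamine-CoA (5 uM) and BHQ-2-YbbR (12.5 uM). Step 3, read 525/598 nm fluorescence at 0 and 30 min.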
HP1b chromo inh: HTS for Inhibitors of HP1-beta Chromodomain Interactions with Methylated Histone Tails. 390,000 tested, 0.56% active. Potency, µM (doses to about 114 µM), most hits filed as inhibitors. Chromobox protein homolog 1 (Homo sapiens), P83916. AlphaScreen HP1-beta / biotin-H3K9me3 peptide binding; note: nearly all actives have a fitted effect of over 70% in size
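AlphaScreen: HP1-beta (50 nM) preformed 30 min with biotin-H3(1-18)K9me3 peptide (50 nM) in PBS pH 7.4, 0.01% Tween-20. Compound added for 30 min at RT, then streptavidin donor/nickel chelate acceptor beads (10 ug/mL) for 30 min.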
G9a inh: qHTS Assay for Inhibitors of Histone Lysine Methyltransferase G9a. Histone-lysine N-methyltransferase EHMT2 (Homo sapiens), Q96KQ7. G9a H3K9 monomethylation, AlphaScreen, 2 h. Potency, µM (titrated, usually from 102 µM), hits mostly inhibitors. 350,000 tested, 8.8% active; note: nearly all actives have a fitted effect of over 75% in size
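Compounds were preincubated with 20 nM G9a for 15 min, after which biotinylated H3K9 peptide (500 nM) and SAM (20 uM) started a 2 h room-temperature reaction. Monomethylated product was quantified by antibody-based AlphaScreen chemiluminescence.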
Numbers stand for hits; - = inactive; ? = inconclusive; . = not tested or not shown; ! = repeats disagree; [ ] = dose if it differs, or a comment. Calls come from the whole dose curve; as a rule, active = well fitted curve in the direction sought with a large enough effect; inconclusive = small, poorly fitted or top-dose-only effect, or another doubt; inactive = no such curve, though single readings can be large; an effect the other way counts as inactive or inconclusive.

SMILES	JMJD2A Tudor inh	12-LOX inh	BAZ2B block	Sfp PPTase inh	HP1b chromo inh	G9a inh
CCOC(=O)N1CCc2c(sc(NCc3cc(OC)c(OC)cc3OC)c2C(=O)Nc2ccc(OCC)cc2)C1	11µM	-	?	.	?	3.2µM
O=C(OCC(=O)N1N=C(c2ccc(Cl)cc2)CC1c1ccco1)c1ccco1 (centres undefined)	-	-	-	-	-	?
O=c1c2[nH]c3cc(Br)sc3c2cnn1Cc1ccccc1F	39.8µM	.	.	.	.	.
CNc1ccc(S(=O)(=O)NCC(=O)NCCCc2ccccc2)cc1[N+](=O)[O-]	?	.	50µM	-	-	40µM
CCOc1cc(/C=C2/NC(=O)NC2=O)cc(Cl)c1OCc1ccc(Cl)c(Cl)c1	.	-	.	.	.	.
Cc1nnc(SCC(=O)c2c[nH]c(C(=O)N3CCCC3)c2)n1C1CC1	.	-	.	.	.	.
NC(=O)CSc1oc(-c2ccco2)nc1S(=O)(=O)c1ccc(Cl)cc1	-	28.2µM	-	-	-	31.6µM
CCOC(=O)C1CCCN(S(=O)(=O)CCNC(=O)c2cccc(OC)c2)C1 (centres undefined)	-	-	-	.	-	11µM
CC1CC(C)(C)NC(=O)O1 (centres undefined)	-	-	-	-	-	-
Cc1c(NC(=O)CSc2nc3ccccc3s2)c(=O)n(-c2ccccc2)n1C	-	-	-	-	-	50µM
CCn1cnnc1CC1CCN(S(=O)(=O)c2ccc3c(c2)CCC3)C1 (centres undefined)	.	-	.	.	.	.
COc1ccc(-n2c(Cc3cccn3C)nnc2SCC(=O)Nc2ccc(Cl)cc2)cc1	?	-	?	-	-	?
COc1ccc(-n2nc3cc(N)c(Br)cc3n2)cc1	-	-	-	-	-	-[0.501 µM]
CCCCC(CC)C(=O)Nc1ccc(S(=O)(=O)Nc2nccs2)cc1 (centres undefined)	-	-	-	-	-	?
COc1cc(/C=N/Nc2nc3ccccc3o2)cc(OC)c1O	?	-	-	?	-	40µM
CNC(=O)c1cc(Cl)c(OC)c(OC)c1	-	?	-	45µM	?	7.9µM
Nc1c(C(=O)Nc2ccc(Br)cc2)sc2nc(-c3ccco3)ccc12	-	?	?	10µM	-	?
CCc1ccc(CCC(=O)Nc2ccc(OC)cc2)o1	?	-	-	-	-	-
O=C(O)CCC1NC(=O)N(CCc2c[nH]c3ccc(F)cc23)C1=O (centres undefined)	.	-	.	.	.	.
CC(=O)NC1C(=O)N(CCN2CCOCC2)c2ccc(C)cc21 (centres undefined)	7.1µM	.	5µM	79µM	?	20µM
O=C(O)C1CCN(Cc2ccccn2)CC1	?	?	?	-	-	25.1µM
O=C(CSc1nnc(-c2cccnc2)s1)Nc1ccc(C(=O)O)cc1	-	-	-	-	-	14µM
Cn1c(=O)c2[nH]c(N/N=C(/C#N)C(N)=O)nc2n(C)c1=O	-	.	?	56µM	-	14µM
COc1cccc(NC(=O)CN2CCSc3ccccc32)c1	-	?	?	63µM	-	22µM
O=c1cc(CSc2nnc(Nc3ccccc3F)s2)nc2sccn12	-	-	-	-	-	?
O=C(c1ccco1)[C@@H]1[C@@H]2C(=O)N(c3ccccc3)C(=O)[C@@H]2C2c3ccccc3C=CN21 (some centres undefined)	50µM	?	79µM	?	-	-[2.33 µM]
